# Reference: the supplement of paper PMC11577813, “Eurasian spruce bark beetle detects lanierone using a highly expressed specialist odorant receptor, present in several functional sensillum types” (BMC Biology, 2024)
# ± gives the standard deviation of the averaged measurements.
# Test system: lanierone-responsive B-neuron OSN class (ItypOR36)
# Experiment: net action potential response of lanierone B-neuron (blank-subtracted) (spikes/s (Hz)); higher = stronger excitation
# Settings: 10 µg on filter paper, neuron: B neuron (small spike amplitude)
# Description: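 Single sensillum recordings from antennal olfactory sensilla of live adult Ips typographus. Each compound was 10 µg in paraffin oil, delivered as a 0.5 s puff. Net response = spikes in the first 0.5 s of response minus the 0.5 s pre-stimulus count, doubled to give Hz, with blank response subtracted. Values are for the small-spike lanierone-responsive B-neuron (putatively expressing ItypOR36), recorded in sensilla co-housing the A-neuron class; N = 1-4, averaged.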
# [1] = co-localized A-neuron class: (4S)-cis-verbenol
# [2] = co-localized A-neuron class: (5S,7S)-trans-conophthorin
# [3] = co-localized A-neuron class: (+)-isopinocamphone
# [4] = co-localized A-neuron class: (+)-trans-4-thujanol
# [5] = co-localized A-neuron class: ipsdienol
# [6] = co-localized A-neuron class: myrcene
# [7] = co-localized A-neuron class: p-cymene
Structure (SMILES),net action potential response [1],net action potential response [2],net action potential response [3],net action potential response [4],net action potential response [5],net action potential response [6],net action potential response [7]
CCCCCC(O)CC (racemic) [(±)-3-Octanol],1.33 ± 7.6,-1 ± 3.5,-3.33 ± 4.2,-4 ± 8.6,-4.67 ± 4.2,-6,-3.33 ± 5.8
C=Cc1ccc(OC)cc1 [4-Vinyl anisole],1.33 ± 9,3.33 ± 4.6,1.33 ± 9.2,-2.5 ± 5.5,2.67 ± 6.4,0,0 ± 7.2
CC1=CCC2CC1C2(C)C (stereo not drawn) [(+)-α-Pinene],0 ± 12,-0.5 ± 4.7,0.667 ± 5.8,2 ± 2.8,-4 ± 4,-4,1.33 ± 7
C=CC(O)CCCCC (racemic) [(±)-1-Octen-3-ol],-6.67 ± 5,-0.5 ± 2.5,-2 ± 4,0 ± 1.6,-3.33 ± 1.1,4,0.667 ± 3.1
CC/C=C\CCO,2.67 ± 6.4,-4 ± 6,-4 ± 2,-4.5 ± 3.4,-5.33 ± 5.8,-6,0
COc1ccc(C)cc1 [4-Methyl anisole],-1.33 ± 8.3,2 ± 3.5,2.67 ± 1.1,-2 ± 6.7,0.667 ± 10,-8,-2.67 ± 3.1
